The text below walks through data of the supplement of paper PMC9446081.

The campaign covered roughly 39,000 compounds. About 220 (0.56%) showed activity. The entries come from a sample that favours actives as a whole.
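Also: Wild-type cells incubated without shaking, value is the mean of two biological replicates.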

The assay relates to Escherichia coli K-12 BW25113. Briefly: relative growth (OD600 normalised to plate interquartile mean) (fraction); higher = less growth inhibition, active = 0.2 or less. Conditions: 50 µM; LB; incubation time: overnight (16-24 h).
As for `CN1CCN(C(=O)C[C@@H]2CC[C@@H]3[C@H](COC[C@H](O)CN3C(=O)Nc3ccc4c(c3)OCO4)O2)CC1`, the relative growth is 0.974 (inactive). With `CN1CCN(c2c(F)cc3c(=O)c(C(=O)O)cn(CCF)c3c2F)CC1` the figure was 0.0442 (active); with `Cl.Nc1ccn(C2OC(CO)C(O)C2(F)F)c(=O)n1` (stereo not drawn), 1.09 (inactive); with `COCCNC(=O)C[C@H]1CC[C@H]2[C@@H](COC[C@@H](O)CN2C(=O)Nc2ccccc2OC)O1`, 0.949 (inactive).

Consider `CCC(=O)Nc1ccc2c(c1)C(=O)N(C)C[C@H](OC)[C@H](C)CN(C(=O)CN1CCOCC1)[C@H](C)CO2`, for which the relative growth is 0.974 (inactive). The value for `CCC(=O)Nc1ccc2ccccc2c1` was 0.842 (inactive); that for `C[C@@H]1CCCCO[C@@H](CN(C)S(C)(=O)=O)[C@H](C)CN([C@H](C)CO)C(=O)c2cc(NS(=O)(=O)c3ccccc3)ccc2O1` was 0.997 (inactive); that for `CC[C@@H](O)C[C@H]1CC[C@H]([C@@H](C)C(=O)O[C@@H](C)C[C@H]2CC[C@H]([C@@H](C)C(=O)O[C@@H](C)C[C@H]3CC[C@H]([C@@H](C)C(=O)O[C@@H](C)C[C@H]4CC[C@H]([C@@H](C)C(=O)O)O4)O3)O2)O1` was 1.06 (inactive).

On to `CCCN(C)C[C@@H]1OCCCC[C@@H](C)Oc2ccc(NC(=O)Nc3ccc4c(c3)OCO4)cc2C(=O)N([C@H](C)CO)C[C@H]1C`, for which the relative growth is 1.03 (inactive).

`CC[C@H]1OC(=O)[C@H](C)[C@@H](O[C@H]2C[C@@](C)(OC)[C@@H](O)[C@H](C)O2)[C@H](C)[C@@H](O[C@@H]2O[C@H](C)C[C@H](N(C)C)[C@H]2O)[C@](C)(O)C[C@@H](C)CN(C)[C@H](C)[C@@H](O)[C@]1(C)O`: the relative growth was 0.0562 (active).

With `O=C(C1CC1)N1CCN(c2ncccn2)CC1`, the relative growth is 0.991 (inactive). The value for `C=CCC[C@H](Cc1ccc(F)cc1)C(=O)O[C@@H](CNC(=O)[C@@H](CC=C)CC(=O)N(CCO)Cc1ccccc1)c1ccccc1` was 1.07 (inactive); that for `CC1CCC2(C)C(C=O)=CCCC2C1(C)CC1OC(O)C(=O)C12CO2` (stereo not drawn) was 0.0462 (active); that for `Cc1ccc(S(=O)(=O)N(C)C[C@@H]2Oc3c(NS(=O)(=O)c4ccc(F)cc4)cccc3C(=O)N([C@H](C)CO)C[C@@H]2C)cc1` was 1.01 (inactive). With `COc1cc(N2CCC3(CC2)CNC(=O)CO3)ncn1` the figure was 0.968 (inactive); with `CN1C=C(C(=O)OCCS(C)(=O)=O)C(C(=O)OCCS(C)(=O)=O)=CC(c2ccc(CO)cc2)=C[C@@H]1C1CC1`, 1.02 (inactive). In the case of `Cc1noc(C)c1NC(=O)Nc1ccc2c(c1)C(=O)N([C@@H](C)CO)C[C@@H](C)[C@@H](CN(C)C(=O)c1ccccc1)OCCCC[C@@H](C)O2`, the relative growth was 0.977 (inactive). The value for `Cn1cc(S(=O)(=O)N2CCN(c3ccc(F)cc3)CC2)c(=O)n(C)c1=O` was 1.01 (inactive); that for `Cc1cn2nc([C@@H]3CCCCN3C(=O)c3cc(Cl)ccc3NS(C)(=O)=O)cc2nc1N1CC[C@H](N)C1` was 0.981 (inactive); that for `C[C@H]1CN([C@@H](C)CO)C(=O)c2cc(-c3ccncc3)cnc2O[C@H]1CN(C)S(=O)(=O)c1ccccc1` was 1.01 (inactive). The value for `Cc1noc(C)c1NC(=O)Nc1cccc2c1O[C@@H](CN(C)Cc1ccc(Oc3ccccc3)cc1)[C@H](C)CN([C@H](C)CO)C2=O` was 0.995 (inactive). With `O=C(CN1CCOCC1)N/N=C/c1ccc([N+](=O)[O-])o1` the figure was 0.801 (inactive); with `COc1cccc(OCc2ccc(Cn3nc(NC(=O)NCc4ccccc4OC)c4ccccc43)cc2)c1`, 1.03 (inactive). Turning to `Clc1ccc2sc(Sc3ccccc3)nc2c1`, the relative growth is 0.985 (inactive). With `COc1c(N2CCNC(C)C2)c(F)cc2c(=O)c(C(=O)O)cn(C3CC3)c12` (stereo not drawn) the figure was 0.0431 (active); with `COc1ccc(NC(=O)Nc2ccc3c(c2)C(=O)N([C@@H](C)CO)C[C@H](C)[C@H](CN(C)C(=O)Nc2ccc(OC)cc2)OCCCC[C@H](C)O3)cc1`, 0.996 (inactive). With `NC(=O)c1cc[n+](CC2=C(C(=O)O)N3C(=O)[C@@H](NC(=O)Cc4cccs4)[C@H]3SC2)cc1` the figure was 1.04 (inactive). In the case of `COC1(NC(=O)CSCC#N)C(=O)N2C(C(=O)[O-])=C(CSc3nnnn3C)CSC21.[Na+]` (stereo not drawn), the relative growth was 0.0458 (active). For the compound `COc1ccc(NC(=O)N(C)C[C@@H]2OCCCC[C@@H](C)Oc3ccc(NC(=O)Nc4ccccc4)cc3C(=O)N([C@H](C)CO)C[C@@H]2C)cc1`, the relative growth is 1.01 (inactive). The value for `CC(C)NC(=O)N(C)C[C@@H]1Oc2ccc(NC(=O)Cc3ccccc3)cc2CC(=O)N([C@H](C)CO)C[C@H]1C` was 0.977 (inactive). The value for `CC(C)(C)[S@](=O)N1Cc2cc(C(=O)N3CCCCC3)nc(-c3cccc(-c4ccc(C#N)cc4)c3)c2[C@@H]1CCO` was 1 (inactive); that for `C[C@@H]1CN([C@H](C)CO)C(=O)Cc2cc(NC(=O)CCCCCC(=O)Nc3ccccc3N)ccc2O[C@H]1CN(C)C(=O)Nc1cccc2ccccc12` was 0.963 (inactive). The value for `Cc1noc(C)c1S(=O)(=O)Nc1ccc2c(c1)C(=O)N([C@@H](C)CO)C[C@H](C)[C@H](CN(C)CC1CC1)O2` was 0.999 (inactive); that for `Cl.Nc1c2c(nc3ccccc13)CCCC2` was 0.911 (inactive).

Regarding `Cc1noc(C)c1NC(=O)Nc1ccc2c(c1)C(=O)N([C@@H](C)CO)C[C@@H](C)[C@H](CN(C)C(=O)Nc1ccc(C(F)(F)F)cc1)OCCCC[C@H](C)O2`, the relative growth was 1.02 (inactive). The value for `Cc1cc(O)c(C(=O)NC(C(=O)NC2C(=O)N3C(C(=O)O)=C(CSc4nnnn4C)CSC23)c2ccc(O)cc2)cn1` (stereo not drawn) was 0.0416 (active); that for `CC(C)CNC(=O)C[C@H]1NCCNC1=O` was 0.923 (inactive); that for `NS(=O)(=O)c1ccc(O)c([N+](=O)[O-])c1` was 0.992 (inactive). Consider `O=c1[nH]c(=O)n([C@H]2C[C@H](O)[C@@H](CO)O2)cc1Br`, for which the relative growth is 0.944 (inactive). With `CS(=O)(=O)c1ccc(C(O)C(CF)NC(=O)C(Cl)Cl)cc1` (stereo not drawn) the figure was 0.0463 (active).

As for `N[C@H]1CCN(c2nc3c(cc2F)c(=O)c(C(=O)O)cn3-c2ccc(F)cc2F)C1`, the relative growth was 0.17 (active). With `CCC=C(C(=O)NC1C(=O)N2C(C(=O)OCOC(=O)C(C)(C)C)=C(COC(N)=O)CSC12)c1csc(N)n1.Cl` (stereo not drawn) the figure was 0.0724 (active); with `CN(C)C(=O)C[C@@H]1CC[C@@H]2[C@H](COC[C@H](O)CN2S(=O)(=O)c2ccccc2)O1`, 1.02 (inactive); with `C[C@H]1CN([C@@H](C)CO)C(=O)c2cc(NC(=O)CCCCCC(=O)Nc3ccccc3N)ccc2O[C@H]1CN(C)S(=O)(=O)c1cn(C)cn1`, 1.01 (inactive). With `O=C(CN1CCOCC1)NCC[C@H]1CC[C@@H](NC(=O)Nc2ccccc2)[C@@H](CO)O1` the figure was 1.01 (inactive). With `NC[C@H]1CCN(c2ccc(Oc3ccccc3)cc2)C1` the figure was 0.669 (inactive); with `C[C@@H]1CN([C@@H](C)CO)C(=O)c2cccc(NC(=O)C3CCOCC3)c2O[C@@H]1CN(C)C(=O)Nc1ccc2c(c1)OCO2`, 1.01 (inactive). Take `Cc1ccc(NC(=O)C[C@@H](N)C(=O)O)cc1`: the relative growth was 1.01 (inactive). The value for `C[C@@H]1CCCCO[C@H](CN(C)S(=O)(=O)c2ccccc2)[C@H](C)CN([C@@H](C)CO)C(=O)c2cc(NC(=O)Nc3ccc(C(F)(F)F)cc3)ccc2O1` was 1 (inactive); that for `C[C@@H]1CN([C@H](C)CO)C(=O)c2cc(NS(=O)(=O)c3ccc(F)cc3)ccc2O[C@@H](C)CCCCO[C@H]1CN(C)Cc1ccccc1` was 0.999 (inactive). The value for `CCC1OC(=O)C(C)C(OC2CC(C)(OC)C(O)C(C)O2)C(C)C(OC2OC(C)CC(N(C)C)C2O)C(C)(O)CC(C)CN(C)C(C)C(O)C1(C)O` (stereo not drawn) was 0.0435 (active); that for `CC(CCC(=O)O)C1CCC2C3C(O)CC4CC(O)CCC4(C)C3CCC12C` (stereo not drawn) was 1.01 (inactive); that for `CNC1C(OC2OC(CO)C(N)C(O)C2O)OC2CC(N)C(OC3C(N)CC(N)C(O)C3O)OC2C1O.O=S(=O)(O)O` (stereo not drawn) was 1.2 (inactive). With `CCC1OC(=O)C(C)C(OC2CC(C)(OC)C(O)C(C)O2)C(C)C(OC2OC(C)CC(N(C)C)C2O)C(C)(OC)CC(C)C(=O)C(C)C(O)C1(C)O` (stereo not drawn) the figure was 0.536 (inactive); with `CCCCCCCCCCCCCCCCOP(=O)([O-])OCC[N+](C)(C)C`, 1 (inactive).

Regarding `C[C@H](CO)N1C[C@H](C)[C@@H](CN(C)CC2CCCCC2)Oc2ccc(NC(=O)CCN3CCOCC3)cc2C1=O`, the relative growth is 0.981 (inactive). The value for `CCc1nc2c(OCC(=O)c3ccc(Cl)cc3Cl)cccn2c1N(C)C(=O)COc1ccccc1` was 1.02 (inactive); that for `COc1cccc(S(=O)(=O)Nc2ccc3c(c2)OC[C@H](C)N(C(=O)Cc2cccnc2)C[C@H](C)[C@H](OC)CN(C)C3=O)c1` was 0.963 (inactive); that for `COC1=C(OC)C(=O)C(CCCCCCCCCC[P+](c2ccccc2)(c2ccccc2)c2ccccc2)=C(C)C1=O` was 0.0727 (active). With `CCn1cc(C(=O)O)c(=O)c2cc(F)c(N3CCN(C(=S)Nc4cc(C(F)(F)F)ccc4Cl)CC3)cc21` the figure was 0.0858 (active). With `COCC#Cc1ccc2c(c1)O[C@H](CN(C)C(=O)C1CCCCC1)[C@H](C)CN([C@H](C)CO)S2(=O)=O`, the relative growth was 0.988 (inactive). With `Cc1ccc(S(=O)(=O)N(C)C[C@@H]2OCCCC[C@@H](C)Oc3ccc(NC(=O)Nc4c(C)noc4C)cc3C(=O)N([C@H](C)CO)C[C@@H]2C)cc1` the figure was 1 (inactive); with `COc1ccc(-c2cn(CCCNC(=O)[C@H](Cc3ccccc3)NS(=O)(=O)c3ccc(C)cc3)nn2)cc1OC`, 1.02 (inactive).
